Reference: the supplement of paper PMC7156485

System: HCC1569
Assay: H1.0 immunofluorescence intensity relative to DMSO (% of DMSO); higher = stronger H1.0 induction, active = 140 or more
Conditions: concentration: 10 µM; 24 h
Procedure, shortened: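 HCC1569 and TDF cells were seeded at 800 per well in 384-well plates in RPMI with 10% FBS and treated with compounds at 10 µM for 24 h at 37 °C, in triplicate. After fixation in 3.7% formaldehyde, cells were stained with a rabbit anti-H1.0 antibody, an AlexaFluor 647 secondary and DAPI, and six fields per well were imaged at ×10. H1.0 nuclear intensity or cell number is given as percent of the plate control, using the median of replicates, with HCC1569 values smoothed for positional effects.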
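Also: TDF is a line of transformed human dermal fibroblasts of mesenchymal origin.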

H1.0 immunofluorescence intensity, inactive:
CN1Cc2c(N)cccc2C(c2ccccc2)C1.O=C(O)C=CC(=O)O (stereo unspecified) [Nomifensine maleate] 101
COc1cc2nc(N3CCN(C(=O)C4COc5ccccc5O4)CC3)nc(N)c2cc1OC.CS(=O)(=O)O (stereo unspecified) [Doxazosin mesylate] 110
COc1ccc(CCN(C)CCCC(C#N)(c2cc(OC)c(OC)c(OC)c2)C(C)C)cc1OC.Cl (racemic) 92.3
COc1ccc2[nH]cc(CCNC(C)=O)c2c1 [Melatonin] 93.4
O=c1cc(N2CCNCC2)oc2c(-c3ccccc3)cccc12 136
CN1CCN(C2Cc3ccccc3Sc3ccc(Cl)cc32)CC1.O=C(O)C=CC(=O)O (stereo unspecified) [Clorotepine maleate] 118
Cl.Clc1ccc(Cn2c(CN3CCCC3)nc3ccccc32)cc1 [Clemizole hydrochloride] 90.7
CCCCCCCC/C=C\CCCCCCCC(=O)NCC(=O)O [[(9Z)-9-octadecenoylamino]acetic acid] 100
O=C(O)c1cccnc1C(=O)O [Quinolinic acid] 99.9
NC(CCCP(=O)(O)O)C(=O)O (racemic) 93.7
N=C([NH3+])N1CCc2ccccc2C1.N=C([NH3+])N1CCc2ccccc2C1.O=S(=O)([O-])[O-] [Debrisoquin sulfate] 101
